Assay results published in the supplement of paper PMC10600219.
Counter-ions that a name gives are not always drawn. Over roughly 2,800 compounds, “cell viability relative to vehicle” has its median near 1.1; the lowest 2% begin near 0.19. This is one part of a sample in which the lowest values are shown more often than they occur.

test system: NCI-H2228 parental; experiment: cell viability relative to vehicle (fraction of vehicle); NCI-H2228 is an ALK-positive lung cancer line and DTP means drug-tolerant persister; higher = less growth inhibition; settings: 100 nM; treatment time 6 days
Method in brief: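 Parental NCI-H2228 cells and drug-tolerant persister cells (made with 1000 nM of a targeted drug for 13 days) were seeded in 384-well plates. The next day, the 3114-agent TargetMol anti-cancer compound library was added at 100 nM, with DMSO as vehicle. After 6 days, ATP was read with the CellTiter-Glo 3D Cell Viability Assay. Each value is cell viability relative to vehicle-treated cells.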

Row | SMILES | cell viability
1 | CC(C)[C@H](N)C(=O)N1CCC[C@H]1B(O)O [Talabostat mesylate] | 0.987
2 | CN[C@@H](Cc1c[nH]c2ccccc12)C(=O)O [Abrine] | 1.08
3 | C[C@@]12C[C@@H](c3ccoc3)OC(=O)[C@@H]1CC[C@]1(C)[C@H]2[C@@H]2C=C[C@@]1(O)C(=O)O2 [Columbin] | 1.06
4 | C/C(=C\c1csc(C)n1)[C@@H]1C[C@@H]2O[C@]2(C)CCC[C@H](C)[C@H](O)[C@@H](C)C(=O)C(C)(C)[C@@H](O)CC(=O)O1 [Epothilone B] | 0.141
5 | CC(=O)OC12COC1CC(O)C1(C)C(=O)C(O)C3=C(C)C(O)CC(O)(C(OC(=O)c4ccccc4)C21)C3(C)C (stereo not given) [10-Deacetylbaccatin III] | 1.13
6 | Oc1cc(O)cc(/C=C/c2ccc(O)cc2O)c1 [Oxyresveratrol] | 0.982
7 | COc1ccc(/C=C/c2cc(OC)cc(OC)c2)cc1 [Trimethoxystilbene] | 1.05
8 | Cn1c(CCCCCCC(=O)NO)nc2cc(N(CCCl)CCCl)ccc21 [Minomustine] | 1.12
9 | COc1cc([C@@H]2c3cc4c(cc3[C@@H](O)[C@H]3COC(=O)[C@H]23)OCO4)cc(OC)c1O [4'-Demethylepipodophyllotoxin] | 0.402
10 | CC[C@@]1(O)C(=O)OCc2c1cc1n(c2=O)Cc2cc3ccccc3nc2-1 [(S)-(+)-Camptothecin] | 0.0882
11 | Cc1c([C@H](C)[C@@H]2NC[C@@H](C)C[C@H]2O)ccc2c1C[C@H]1[C@H]2CC=C2C[C@@H](O)CC[C@@]21C [Veratramine] | 1.12
12 | CC(C)[C@]12O[C@H]1[C@@H]1O[C@]13[C@]1(O[C@H]1C[C@H]1C4=C(CC[C@@]13C)C(=O)OC4)[C@@H]2O [Triptolide] | 0.121
13 | COc1cc([C@@H]2c3cc4c(cc3[C@H](O)[C@H]3COC(=O)[C@H]23)OCO4)cc(OC)c1O [4'-Demethylpodophyllotoxin] | 0.68
14 | CN1[C@H]2C[C@H](OC(=O)[C@H](CO)c3ccccc3)C[C@@H]1[C@@H](O)C2 [Anisodamine] | 1.1
15 | CC(=O)OC(C)(C)/C=C/C(=O)[C@](C)(O)[C@H]1[C@H](O)C[C@@]2(C)[C@@H]3CC=C4[C@H](C[C@H](O)C(=O)C4(C)C)[C@]3(C)C(=O)C[C@]12C [Cucurbitacin B] | 0.223
16 | O=C(O)CCCCCCCCCO [10-Hydroxydecanoic Acid] | 1.17
17 | Clc1ccc(OC[C@H]2CCN2)cn1 [Tebanicline hydrochloride] | 1.12
18 | C/C(=C\c1csc(C)n1)[C@@H]1C[C@@H]2O[C@@H]2CCC[C@H](C)[C@H](O)[C@@H](C)C(=O)C(C)(C)[C@@H](O)CC(=O)O1 [Epothilone A] | 0.0991

Row | SMILES | cell viability
19 | CC1(C)C(=O)N(c2ccc(C#N)c(C(F)(F)F)c2)C(=O)N1CCCCO | 1.27
20 | Clc1ccc(C(OCCN2CCCCC2)c2ccccc2)cc1 (stereo not given) [Cloperastine hydrochloride] | 1.15
21 | CCc1c2c(nc3ccccc13)-c1cc3c(c(=O)n1C2)COC(=O)[C@]3(O)CC [7-Ethylcamptothecin] | 0.054
22 | Cn1c(COP(=O)(NCCBr)NCCBr)cnc1[N+](=O)[O-] [Evofosfamide] | 1.15
23 | C=C1CC[C@H]2[C@@H](/C=C(\C)C(=O)[C@@]3(O)C[C@H](C)[C@H](O)[C@@H]3[C@@H]1O)C2(C)C [Lathyrol] | 1.09
24 | C[C@H]1CCC2N(C1)C[C@H]1C3CC4[C@@H](CC(=O)C5C[C@@H](O)CC[C@@]54C)C3CCC1[C@]2(C)O (stereo not given in full) [Peiminine] | 1.12
25 | CC1(C)C(C(=O)Nc2ccc(S(=O)(=O)c3ccc(NC(=O)C4C(C)(C)C4(C)C)cc3)cc2)C1(C)C | 0.839
26 | O=C(CBr)c1ccc(O)cc1 [PTP Inhibitor I] | 1.01
27 | CC(=O)O[C@H]1C(=O)[C@@]2(C)[C@H]([C@H](OC(=O)c3ccccc3)[C@]3(O)C[C@H](O)C(C)=C1C3(C)C)[C@]1(OC(C)=O)CO[C@@H]1C[C@@H]2O [Baccatin III] | 0.968
28 | CN(C(=O)/C=C/c1ccoc1)[C@@H]1CC[C@@]2(O)[C@H]3Cc4ccc(O)c5c4[C@@]2(CCN3CC2CC2)[C@H]1O5 [Nalfurafine hydrochloride] | 0.993
29 | C[C@H](Nc1ncnc2[nH]cnc12)c1nc2ccc(F)cc2c(=O)n1-c1ccccc1 [Acalisib] | 1.02
30 | N#Cc1c(Oc2cccc(OS(=O)(=O)CCCC(F)(F)F)c2)cccc1C(F)(F)F | 1.01
31 | C[C@]12CC[C@H](O)C[C@H]1CC[C@@H]1[C@@H]2CC[C@]2(C)[C@@H](c3ccc(=O)oc3)CC[C@]12O [Bufalin] | 0.423
32 | C[C@H]1CCC/C=C/[C@@H]2C[C@H](O)C[C@H]2[C@H](O)/C=C/C(=O)O1 [Brefeldin A] | 0.0967
33 | C/C=C(\C)C(=O)N[C@@H](c1ccccc1)[C@@H](O)C(=O)O[C@H]1C[C@@]2(O)[C@@H](OC(=O)c3ccccc3)[C@@H]3[C@]4(OC(C)=O)CO[C@@H]4C[C@H](O)[C@@]3(C)C(=O)[C@H](OC(C)=O)C(=C1C)C2(C)C [Cephalomannine] | 0.129
34 | O=C(O)CNC(=O)C1C(=O)N(C2CCCCC2)C(=O)N(C2CCCCC2)C1=O [Daprodustat] | 1.04
35 | COc1ccc(/C=C2\CCCN=C2c2cccnc2)c(OC)c1 [GTS 21 dihydrochloride] | 1.13
